Drawing on paper PMC8222333, “AsCas12a ultra nuclease facilitates the rapid generation of therapeutic cell medicines”, this text covers binding signal for 17 molecules.

Targets include dAsCas12a S542R (Acidaminococcus sp., UniProt U2UMQ6 1-1307, S542R;D908A;E993A;D1235A); d-enCas12a (Acidaminococcus sp., UniProt U2UMQ6 1-1307, E174R;S542R;K548R;D908A;E993A;D1235A); d-enCas12a-Ultra (Acidaminococcus sp., UniProt U2UMQ6 1-1307, E174R;S542R;K548R;M537R;F870L;D908A;E993A;D1235A).
Holding throughout (assay): Spec-seq (native PAGE EMSA with sequencing of bound and unbound); 25 mM Tris-HCl pH 7.4, 150 mM KCl, 5 mM MgCl2, 10% glycerol, 1 mM DTT, 40 ng/uL salmon sperm DNA; 400 nM Cas12a, 480 nM crRNA, 50 nM library, 37 C 1 h; native PAGE at room temperature; high values mean tight binding
Common to all, as to settings: protein: recombinant
A general note: Mobility shift assays separate free from complexed probe on a gel.
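Also: relative affinity from the bound to unbound sequence frequency ratio in Spec-seq.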

B1: CAAT (dsDNA)
DNA 1: GCTATCTAGTGCTCAGTACGCACTGCAATAGGAAACTTCTGGCAGGACCAGGTCATGAGATCGGAAGAGCACACGTCTGAACTCCAGTCA
DNA 2: TGACTGGAGTTCAGACGTGTGCTCTTCCGATCTCATGACCTGGTCCTGCCAGAAGTTTCCTATTGCAGTGCGTACTGAGCACTAGATAGC
RNA: AAUUUCUACUCUUGUAGAUAGGAAACUUCUGGCAGGACC
Turning to B1, the binding signal with dAsCas12a S542R is -8.59 lnKA; in the assay with d-enCas12a, -5.72 lnKA; with d-enCas12a-Ultra, -3.43 lnKA.

B2: CCAC (dsDNA)
DNA 1: GCTATCTAGTGCTCAGTACGCACTGCCACAGGAAACTTCTGGCAGGACCAGGTCATGAGATCGGAAGAGCACACGTCTGAACTCCAGTCA
DNA 2: TGACTGGAGTTCAGACGTGTGCTCTTCCGATCTCATGACCTGGTCCTGCCAGAAGTTTCCTGTGGCAGTGCGTACTGAGCACTAGATAGC
RNA: AAUUUCUACUCUUGUAGAUAGGAAACUUCUGGCAGGACC
Regarding B2, the figures for the binding signal with dAsCas12a S542R, in the assay with d-enCas12a and with d-enCas12a-Ultra were -8.4 lnKA, -5.65 lnKA and -3.37 lnKA, respectively.

B3: CCAT (dsDNA)
DNA 1: GCTATCTAGTGCTCAGTACGCACTGCCATAGGAAACTTCTGGCAGGACCAGGTCATGAGATCGGAAGAGCACACGTCTGAACTCCAGTCA
DNA 2: TGACTGGAGTTCAGACGTGTGCTCTTCCGATCTCATGACCTGGTCCTGCCAGAAGTTTCCTATGGCAGTGCGTACTGAGCACTAGATAGC
RNA: AAUUUCUACUCUUGUAGAUAGGAAACUUCUGGCAGGACC
Take B3: the binding signal in the assay with dAsCas12a S542R is -8.87 lnKA; with d-enCas12a, -5.81 lnKA; with d-enCas12a-Ultra, -3.45 lnKA.

B4: CACA (dsDNA)
DNA 1: GCTATCTAGTGCTCAGTACGCACTGCACAAGGAAACTTCTGGCAGGACCAGGTCATGAGATCGGAAGAGCACACGTCTGAACTCCAGTCA
DNA 2: TGACTGGAGTTCAGACGTGTGCTCTTCCGATCTCATGACCTGGTCCTGCCAGAAGTTTCCTTGTGCAGTGCGTACTGAGCACTAGATAGC
RNA: AAUUUCUACUCUUGUAGAUAGGAAACUUCUGGCAGGACC
As to B4, the binding signal with dAsCas12a S542R was -8.06 lnKA; in the assay with d-enCas12a, -2.71 lnKA; with d-enCas12a-Ultra it was -0.596 lnKA.

B5: CCAG (dsDNA)
DNA 1: GCTATCTAGTGCTCAGTACGCACTGCCAGAGGAAACTTCTGGCAGGACCAGGTCATGAGATCGGAAGAGCACACGTCTGAACTCCAGTCA
DNA 2: TGACTGGAGTTCAGACGTGTGCTCTTCCGATCTCATGACCTGGTCCTGCCAGAAGTTTCCTCTGGCAGTGCGTACTGAGCACTAGATAGC
RNA: AAUUUCUACUCUUGUAGAUAGGAAACUUCUGGCAGGACC
Consider B5, for which the binding signal with dAsCas12a S542R was -8.95 lnKA; in the assay with d-enCas12a, -5.72 lnKA; with d-enCas12a-Ultra it was -3.45 lnKA.

B6: CAGG (dsDNA)
DNA 1: GCTATCTAGTGCTCAGTACGCACTGCAGGAGGAAACTTCTGGCAGGACCAGGTCATGAGATCGGAAGAGCACACGTCTGAACTCCAGTCA
DNA 2: TGACTGGAGTTCAGACGTGTGCTCTTCCGATCTCATGACCTGGTCCTGCCAGAAGTTTCCTCCTGCAGTGCGTACTGAGCACTAGATAGC
RNA: AAUUUCUACUCUUGUAGAUAGGAAACUUCUGGCAGGACC
As to B6, the binding signal was -8.98 lnKA with dAsCas12a S542R, -5.82 lnKA in the assay with d-enCas12a and -3.56 lnKA with d-enCas12a-Ultra.

B7: CACG (dsDNA)
DNA 1: GCTATCTAGTGCTCAGTACGCACTGCACGAGGAAACTTCTGGCAGGACCAGGTCATGAGATCGGAAGAGCACACGTCTGAACTCCAGTCA
DNA 2: TGACTGGAGTTCAGACGTGTGCTCTTCCGATCTCATGACCTGGTCCTGCCAGAAGTTTCCTCGTGCAGTGCGTACTGAGCACTAGATAGC
RNA: AAUUUCUACUCUUGUAGAUAGGAAACUUCUGGCAGGACC
Turning to B7, the binding signal is -8.68 lnKA with dAsCas12a S542R, -4.44 lnKA in the assay with d-enCas12a and -1.41 lnKA with d-enCas12a-Ultra.

B8: CCCT (dsDNA)
DNA 1: GCTATCTAGTGCTCAGTACGCACTGCCCTAGGAAACTTCTGGCAGGACCAGGTCATGAGATCGGAAGAGCACACGTCTGAACTCCAGTCA
DNA 2: TGACTGGAGTTCAGACGTGTGCTCTTCCGATCTCATGACCTGGTCCTGCCAGAAGTTTCCTAGGGCAGTGCGTACTGAGCACTAGATAGC
RNA: AAUUUCUACUCUUGUAGAUAGGAAACUUCUGGCAGGACC
Turning to B8, the figures for the binding signal in the assay with dAsCas12a S542R, with d-enCas12a and with d-enCas12a-Ultra were -7.57 lnKA, -5.17 lnKA and -1.7 lnKA, respectively.

B9: CACC (dsDNA)
DNA 1: GCTATCTAGTGCTCAGTACGCACTGCACCAGGAAACTTCTGGCAGGACCAGGTCATGAGATCGGAAGAGCACACGTCTGAACTCCAGTCA
DNA 2: TGACTGGAGTTCAGACGTGTGCTCTTCCGATCTCATGACCTGGTCCTGCCAGAAGTTTCCTGGTGCAGTGCGTACTGAGCACTAGATAGC
RNA: AAUUUCUACUCUUGUAGAUAGGAAACUUCUGGCAGGACC
Regarding B9, the binding signal with dAsCas12a S542R is -8.05 lnKA; with d-enCas12a, -1.94 lnKA; with d-enCas12a-Ultra, -0.454 lnKA.

B10: CCAA (dsDNA)
DNA 1: GCTATCTAGTGCTCAGTACGCACTGCCAAAGGAAACTTCTGGCAGGACCAGGTCATGAGATCGGAAGAGCACACGTCTGAACTCCAGTCA
DNA 2: TGACTGGAGTTCAGACGTGTGCTCTTCCGATCTCATGACCTGGTCCTGCCAGAAGTTTCCTTTGGCAGTGCGTACTGAGCACTAGATAGC
RNA: AAUUUCUACUCUUGUAGAUAGGAAACUUCUGGCAGGACC
On to B10, for which the binding signal with dAsCas12a S542R was -8.66 lnKA; in the assay with d-enCas12a, -5.83 lnKA; in the assay with d-enCas12a-Ultra, -3.39 lnKA.

B11: CATT (dsDNA)
DNA 1: GCTATCTAGTGCTCAGTACGCACTGCATTAGGAAACTTCTGGCAGGACCAGGTCATGAGATCGGAAGAGCACACGTCTGAACTCCAGTCA
DNA 2: TGACTGGAGTTCAGACGTGTGCTCTTCCGATCTCATGACCTGGTCCTGCCAGAAGTTTCCTAATGCAGTGCGTACTGAGCACTAGATAGC
RNA: AAUUUCUACUCUUGUAGAUAGGAAACUUCUGGCAGGACC
As to B11, the binding signal with dAsCas12a S542R is -8.56 lnKA; with d-enCas12a, -5.39 lnKA; with d-enCas12a-Ultra it was -2.95 lnKA.

B12: CAGA (dsDNA)
DNA 1: GCTATCTAGTGCTCAGTACGCACTGCAGAAGGAAACTTCTGGCAGGACCAGGTCATGAGATCGGAAGAGCACACGTCTGAACTCCAGTCA
DNA 2: TGACTGGAGTTCAGACGTGTGCTCTTCCGATCTCATGACCTGGTCCTGCCAGAAGTTTCCTTCTGCAGTGCGTACTGAGCACTAGATAGC
RNA: AAUUUCUACUCUUGUAGAUAGGAAACUUCUGGCAGGACC
In the case of B12, the binding signal was -8.93 lnKA with dAsCas12a S542R, -5.81 lnKA with d-enCas12a and -3.41 lnKA with d-enCas12a-Ultra.

B13: CAGC (dsDNA)
DNA 1: GCTATCTAGTGCTCAGTACGCACTGCAGCAGGAAACTTCTGGCAGGACCAGGTCATGAGATCGGAAGAGCACACGTCTGAACTCCAGTCA
DNA 2: TGACTGGAGTTCAGACGTGTGCTCTTCCGATCTCATGACCTGGTCCTGCCAGAAGTTTCCTGCTGCAGTGCGTACTGAGCACTAGATAGC
RNA: AAUUUCUACUCUUGUAGAUAGGAAACUUCUGGCAGGACC
Regarding B13, the binding signal in the assay with dAsCas12a S542R was -8.95 lnKA; with d-enCas12a it was -5.94 lnKA; with d-enCas12a-Ultra, -3.45 lnKA.

B14: CCGC (dsDNA)
DNA 1: GCTATCTAGTGCTCAGTACGCACTGCCGCAGGAAACTTCTGGCAGGACCAGGTCATGAGATCGGAAGAGCACACGTCTGAACTCCAGTCA
DNA 2: TGACTGGAGTTCAGACGTGTGCTCTTCCGATCTCATGACCTGGTCCTGCCAGAAGTTTCCTGCGGCAGTGCGTACTGAGCACTAGATAGC
RNA: AAUUUCUACUCUUGUAGAUAGGAAACUUCUGGCAGGACC
As for B14, the figures for the binding signal in the assay with dAsCas12a S542R, in the assay with d-enCas12a and in the assay with d-enCas12a-Ultra were -8.39 lnKA, -5.85 lnKA and -3.33 lnKA, respectively.

B15: CCGT (dsDNA)
DNA 1: GCTATCTAGTGCTCAGTACGCACTGCCGTAGGAAACTTCTGGCAGGACCAGGTCATGAGATCGGAAGAGCACACGTCTGAACTCCAGTCA
DNA 2: TGACTGGAGTTCAGACGTGTGCTCTTCCGATCTCATGACCTGGTCCTGCCAGAAGTTTCCTACGGCAGTGCGTACTGAGCACTAGATAGC
RNA: AAUUUCUACUCUUGUAGAUAGGAAACUUCUGGCAGGACC
In the case of B15, the binding signal with dAsCas12a S542R is -8.47 lnKA; with d-enCas12a, -5.88 lnKA; in the assay with d-enCas12a-Ultra, -3.38 lnKA.

B16: CCGA (dsDNA)
DNA 1: GCTATCTAGTGCTCAGTACGCACTGCCGAAGGAAACTTCTGGCAGGACCAGGTCATGAGATCGGAAGAGCACACGTCTGAACTCCAGTCA
DNA 2: TGACTGGAGTTCAGACGTGTGCTCTTCCGATCTCATGACCTGGTCCTGCCAGAAGTTTCCTTCGGCAGTGCGTACTGAGCACTAGATAGC
RNA: AAUUUCUACUCUUGUAGAUAGGAAACUUCUGGCAGGACC
B16: the binding signal was -8.62 lnKA in the assay with dAsCas12a S542R, -5.74 lnKA in the assay with d-enCas12a and -3.44 lnKA in the assay with d-enCas12a-Ultra.

B17: CAGT (dsDNA)
DNA 1: GCTATCTAGTGCTCAGTACGCACTGCAGTAGGAAACTTCTGGCAGGACCAGGTCATGAGATCGGAAGAGCACACGTCTGAACTCCAGTCA
DNA 2: TGACTGGAGTTCAGACGTGTGCTCTTCCGATCTCATGACCTGGTCCTGCCAGAAGTTTCCTACTGCAGTGCGTACTGAGCACTAGATAGC
RNA: AAUUUCUACUCUUGUAGAUAGGAAACUUCUGGCAGGACC
B17: the results for the binding signal with dAsCas12a S542R, with d-enCas12a and with d-enCas12a-Ultra were -8.61 lnKA, -5.67 lnKA and -3.37 lnKA, respectively.
